Laboratory results from publication PMC3218832.

Columns and labels:
Experiment in all cases: protein binding microarray; high values mean tight binding
Settings in all cases: dsDNA, one strand shown
RELARELA (p65 homodimer) = RELARELA (p65 homodimer) (Homo sapiens, UniProt Q04206 1-307)
p50p50 homodimer = p50p50 homodimer (Homo sapiens, UniProt P19838 7-356)
p52p52 homodimer = molecular target: T1, p52p52 homodimer (Homo sapiens, UniProt Q00653 4-332)
T1 sequence: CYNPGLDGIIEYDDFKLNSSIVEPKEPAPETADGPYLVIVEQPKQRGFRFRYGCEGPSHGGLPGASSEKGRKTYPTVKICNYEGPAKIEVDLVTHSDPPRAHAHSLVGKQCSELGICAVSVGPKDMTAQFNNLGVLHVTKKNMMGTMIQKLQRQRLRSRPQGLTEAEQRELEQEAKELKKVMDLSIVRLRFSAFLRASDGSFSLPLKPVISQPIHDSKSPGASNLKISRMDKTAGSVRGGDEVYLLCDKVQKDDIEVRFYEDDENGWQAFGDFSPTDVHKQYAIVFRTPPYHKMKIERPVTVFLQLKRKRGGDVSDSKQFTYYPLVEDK

[1] = molecular target: RELA (p65) subunit of heterodimer;p50 subunit (Homo sapiens;Homo sapiens, UniProt Q04206;P19838 1-307;7-356)
Chain of RELA (p65) subunit of heterodimer;p50 subunit (Q04206 1-307, chain 1 of 2): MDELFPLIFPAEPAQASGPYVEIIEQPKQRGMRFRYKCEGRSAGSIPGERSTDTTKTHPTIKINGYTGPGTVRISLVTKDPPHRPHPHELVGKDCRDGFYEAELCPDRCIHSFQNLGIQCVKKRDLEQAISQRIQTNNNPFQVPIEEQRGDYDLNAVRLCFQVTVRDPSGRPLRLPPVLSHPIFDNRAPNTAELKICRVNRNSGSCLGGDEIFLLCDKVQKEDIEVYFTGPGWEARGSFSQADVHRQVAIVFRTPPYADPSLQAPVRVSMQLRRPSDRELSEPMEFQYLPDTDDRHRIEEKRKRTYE
Chain of RELA (p65) subunit of heterodimer;p50 subunit (P19838 7-356, chain 2 of 2): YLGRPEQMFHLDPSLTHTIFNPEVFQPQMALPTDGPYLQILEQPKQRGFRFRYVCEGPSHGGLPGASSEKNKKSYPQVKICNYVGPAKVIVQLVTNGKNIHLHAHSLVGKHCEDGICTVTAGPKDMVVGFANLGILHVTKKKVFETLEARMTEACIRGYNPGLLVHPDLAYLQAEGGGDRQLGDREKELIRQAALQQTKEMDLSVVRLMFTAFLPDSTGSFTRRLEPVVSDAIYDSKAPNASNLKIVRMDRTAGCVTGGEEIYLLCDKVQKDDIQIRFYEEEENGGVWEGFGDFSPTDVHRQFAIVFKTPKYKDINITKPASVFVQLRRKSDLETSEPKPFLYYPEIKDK

[2] = molecular target: RELA (p65) subunit of heterodimer;p52 subunit (Homo sapiens;Homo sapiens, UniProt Q04206;Q00653 1-307;4-332)
RELB subunit;p50 subunit = RELB subunit;p50 subunit (Homo sapiens;Homo sapiens, UniProt Q01201;P19838 120-401;7-356)
RELB subunit;p52 subunit = molecular target: T2, RELB subunit;p52 subunit (Homo sapiens;Homo sapiens, UniProt Q01201;Q00653 120-401;4-332)
T2 sequence 1: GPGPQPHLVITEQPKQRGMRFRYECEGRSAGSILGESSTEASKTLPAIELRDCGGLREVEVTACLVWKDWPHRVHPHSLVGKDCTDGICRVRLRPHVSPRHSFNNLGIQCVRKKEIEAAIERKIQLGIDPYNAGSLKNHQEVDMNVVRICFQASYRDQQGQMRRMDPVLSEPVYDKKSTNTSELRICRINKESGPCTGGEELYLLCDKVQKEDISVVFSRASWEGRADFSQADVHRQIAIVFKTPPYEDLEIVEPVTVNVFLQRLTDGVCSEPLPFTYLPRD
T2 sequence 2: T1 sequence

[3] = molecular target: C-Rel subunit;p50 subunit (Homo sapiens;Homo sapiens, UniProt Q04864;P19838 1-285;7-356)
[4] = molecular target: T3, C-Rel subunit;p52 subunit (Homo sapiens;Homo sapiens, UniProt Q04864;Q00653 1-285;4-332)
T3 sequence 1: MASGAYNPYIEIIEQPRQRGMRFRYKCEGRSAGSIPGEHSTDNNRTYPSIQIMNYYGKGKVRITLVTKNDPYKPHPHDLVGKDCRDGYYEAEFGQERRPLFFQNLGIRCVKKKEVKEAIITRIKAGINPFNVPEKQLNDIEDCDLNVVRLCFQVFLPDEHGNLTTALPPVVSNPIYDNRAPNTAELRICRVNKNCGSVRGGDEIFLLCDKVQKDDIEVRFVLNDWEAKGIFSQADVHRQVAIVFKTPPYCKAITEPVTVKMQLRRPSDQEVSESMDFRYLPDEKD
T3 sequence 2: T1 sequence

Chain of p50p50 homodimer (P19838 7-356): as the sequence (P19838 7-356, chain 2 of 2) above
Chain of RELARELA (p65 homodimer) (Q04206 1-307): as the sequence (Q04206 1-307, chain 1 of 2) above

Sequence | binding signal (RELARELA (p65 homodimer)) [z-score] | binding signal (p50p50 homodimer) [z-score] | binding signal (p52p52 homodimer) [z-score] | binding signal [1] [z-score] | binding signal [2] [z-score] | binding signal (RELB subunit;p50 subunit) [z-score] | binding signal (RELB subunit;p52 subunit) [z-score] | binding signal [3] [z-score] | binding signal [4] [z-score]
AGAGGTGTCCT | -0.184 | -1.69 | -0.541 | -0.927 | -0.707 | -0.854 | -0.664 | -1.22 | -0.658
CGATTAGTCCT | -0.163 | -1.16 | -0.532 | -0.961 | -0.861 | -1.12 | -0.766 | -1.1 | -0.684
AGAAAACTCCC | 1.36 | 1.03 | 0.9 | 1.14 | 0.979 | 1.35 | 0.74 | 0.654 | 0.947
AGATATTCCCC | 1.8 | 1.31 | 2.2 | 2.03 | 1.99 | 1.8 | 1.96 | 1.64 | 1.71
CGGAGGCCCCC | -1.02 | 0.282 | -0.0558 | 0.494 | 0.175 | -0.0407 | 0 | 0.165 | 0.393
GAGAATACCCC | 0.964 | 1.14 | 0.914 | 1.24 | 1.18 | 1.05 | 1.31 | 1.03 | 0.996
GAGTATCCCCT | 0.0376 | 1.26 | 1.26 | 1.29 | 1.26 | 1.28 | 1.35 | 0.928 | 0.943
CAGATGACCCC | -0.4 | -0.382 | -0.355 | -0.422 | -0.386 | -0.204 | -0.302 | -0.754 | -0.39
GGAGGCGCCCC | -0.259 | -0.0933 | -0.0824 | -0.062 | 0.0158 | 0 | 0.214 | -0.156 | -0.0409
AAAAACATCCT | -0.23 | -0.94 | -0.575 | -0.766 | -0.82 | -0.865 | -0.741 | -1.09 | -0.784
AGAGAGGCCCC | -0.813 | -0.259 | -0.348 | -0.461 | -0.565 | -0.342 | -0.35 | -0.436 | -0.513
AAGTGGGCCCT | -0.584 | -0.904 | -0.603 | -0.886 | -0.714 | -0.762 | -0.527 | -1.25 | -0.634
CGGTATCCCCC | 0.855 | 1.13 | 2.07 | 1.69 | 1.56 | 1.33 | 1.65 | 1.23 | 1.71
CAATGAATCCC | -0.259 | -0.487 | -0.235 | -0.428 | -0.353 | -0.22 | -0.356 | -0.0958 | -0.345
CAGAACCTCCT | -0.658 | -1.31 | -0.791 | -0.921 | -0.938 | -0.924 | -0.944 | -1.48 | -0.853
AGAATTGCCCT | 0.531 | -0.747 | -0.409 | 0.222 | -0.0792 | -0.516 | -0.558 | -0.0961 | 0.0532
GAGTTGCCCCC | 0.487 | 1.04 | 0.557 | 1.06 | 0.811 | 0.918 | 0.947 | 1.16 | 0.676
AAAATTTTCCT | 1.75 | 0.214 | 0.0641 | 0.434 | 0.225 | -0.311 | -0.176 | 0.47 | 0.322
CGGTGGTTCCT | 0.0744 | 0.731 | 1.05 | 0.41 | 0.701 | 0.293 | 0.552 | -0.0201 | 0.719
CAATTCCCCCC | 1.09 | 1.66 | 1.93 | 2.3 | 1.94 | 2.19 | 2.34 | 1.94 | 1.85
CGGAATCCCCT | 2.17 | 1.6 | 2.39 | 2.3 | 2.13 | 2.43 | 2.22 | 1.83 | 2.31
AGAAGTCTCCT | -0.456 | -1.85 | -0.738 | -0.94 | -0.879 | -0.942 | -0.985 | -1.36 | -0.926
GAGTGCGTCCT | -0.395 | -1.33 | -0.581 | -0.981 | -0.769 | -0.991 | -0.844 | -1.14 | -0.662
AAGAACCCCCT | -0.175 | 1.5 | 1.86 | 2.09 | 1.57 | 2.18 | 2.07 | 1.44 | 1.48
GAGTATATCCT | -0.264 | -1.06 | -0.578 | -0.876 | -0.768 | -1 | -0.866 | -1.36 | -0.891
GAAGGCTCCCT | -0.795 | -1.03 | -0.473 | -0.74 | -0.784 | -0.594 | -0.67 | -1.02 | -0.773
GGAGTGACCCC | -0.389 | -0.505 | -0.461 | -0.353 | -0.178 | -0.399 | -0.304 | -0.367 | -0.254
CAAAATGCCCT | 0.196 | -0.106 | -0.35 | -0.0537 | -0.15 | -0.464 | -0.38 | -0.13 | -0.0299
CAAGGCCCCCT | -1.53 | 0.645 | 0.212 | 0.0559 | 0.254 | 0.314 | 0.508 | -0.126 | -0.139
AGAATGACCCC | -0.278 | -0.204 | -0.112 | -0.177 | -0.287 | -0.428 | -0.388 | -0.442 | -0.311
